Source: PubChem
RecA intein inh: Mtb RecA intein splicing inhibition. P9WHJ3. cell-free RecA intein splicing, fluorescence. inhibition, % (concentration not given with the values). 0.75% of 290,000 active. AID 2221; in the data active = inhibition above about 30%;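 note: 0% = vehicle wells and 100% = reference inhibitor control wells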
Rv3671c inh: Rv3671c (M. tuberculosis) protease inhibition; P9WHR9; inhibition, % at 5.96 µM; 0.048% of 320,000 active; in the data active = inhibition above about 38%;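 note: extracellular domain of Rv3671c used as enzyme; 0% = enzyme with DMSO and 100% = no enzyme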
GDH-TPI inh: inhibits GDH-TPI coupling enzymes, artifact for Mtb FBA screen; GDH-TPI coupled enzyme counterscreen, NADH absorbance; inhibition, % at 4.8 µM; 1.2% of 360,000 active; in the data active = inhibition above about 30%;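 note: 0% = DMSO wells and 100% = wells lacking the enzyme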
Mtb FBA inh: inhibitors of M. tuberculosis fructose-bisphosphate aldolase; P9WQA3; purified M. tuberculosis FBA, fluorescence read-out; inhibition, % at 1 µM; 2.3% of 360,000 active; in the data active = inhibition above about 27%;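 note: 0% = vehicle and 100% = reference inhibitor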
Mtb bLac sens: beta-lactam sensitization of Mtb H37Rv; M. tuberculosis H37Rv growth with meropenem, percent inhibition; inhibition, % at 25 µM; AID 434955; 0.27% of 330,000 active; call rule not given here;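 note: growth measured after seven days incubation then overnight dye step; 0% = bacteria only wells and 100% = bacteria with antibiotic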
Mtb UGM inh: inhibitors of M. tuberculosis UDP-galactopyranose mutase; P9WIQ1; purified UGM, fluorescence polarization probe displacement; inhibition, % at 10 µM; 0.06% of 320,000 active; AID 504406; in the data active = inhibition above about 10%, passing the limit was not always enough
Target sequence (P9WIQ1 whole entry, looked up): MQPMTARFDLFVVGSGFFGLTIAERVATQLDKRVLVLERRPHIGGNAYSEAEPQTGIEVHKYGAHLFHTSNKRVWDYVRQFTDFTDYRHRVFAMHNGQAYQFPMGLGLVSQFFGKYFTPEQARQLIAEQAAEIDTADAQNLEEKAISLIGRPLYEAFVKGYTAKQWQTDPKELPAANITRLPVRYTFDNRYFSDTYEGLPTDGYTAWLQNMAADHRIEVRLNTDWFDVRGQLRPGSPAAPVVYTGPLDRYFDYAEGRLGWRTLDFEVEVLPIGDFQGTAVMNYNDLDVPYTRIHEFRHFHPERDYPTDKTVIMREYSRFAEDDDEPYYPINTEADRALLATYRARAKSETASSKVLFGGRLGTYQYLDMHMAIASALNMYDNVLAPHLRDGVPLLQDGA
Active calls of the source: *. A selection: hits, their analogues and other compounds. The true share with any hit is near 4%.

Nc1ccc(C(=O)N/N=C\C=C\c2cccc([N+](=O)[O-])c2)cc1 was read as RecA intein inh 0.2, Rv3671c inh -0.9, GDH-TPI inh 42.6*, Mtb FBA inh -4.7, Mtb bLac sens 0.8 and Mtb UGM inh -0.1.
`COc1ccc(/C=C/C(=O)C2(O)CCCCC2)cc1` gave RecA intein inh 1.3, Rv3671c inh 0.8, GDH-TPI inh 38.8*, Mtb FBA inh -0.4, Mtb bLac sens -7.2 and Mtb UGM inh -1.9.
`CCC1S/C(=N/N=C/c2cccs2)NC1=O` (stereo not given) gave RecA intein inh -3.7, Rv3671c inh 2.1, GDH-TPI inh 29.7, Mtb FBA inh -2.3, Mtb bLac sens 52.5 and Mtb UGM inh 1.1.
Cc1ccccc1C(=O)N(C)[C@H]1C[C@H]2c3[nH]c4ccccc4c3CCN2C(=O)[C@H]1[C@H](C)O was read as GDH-TPI inh -5.2 and Mtb FBA inh 7.0.
For COc1cc(SC)ccc1C(=O)Nc1cccc(C2OCCCO2)c1 the results were RecA intein inh -0.7, Rv3671c inh -2.9, GDH-TPI inh 1.8, Mtb FBA inh 0.0, Mtb bLac sens 10.8 and Mtb UGM inh 0.9.
Screening O=C(NC1CCCCC1)c1ccc2ccccc2c1 returned GDH-TPI inh 1.8 and Mtb FBA inh 0.1.
Cc1cc(N2CCN(C)CC2)nc2ccc(NC(=S)NC3CC3)cc12 was read as RecA intein inh 4.9, Rv3671c inh 7.0, GDH-TPI inh 34.8*, Mtb FBA inh 11.7, Mtb bLac sens -4.5 and Mtb UGM inh -0.4.
`Clc1ccc(-c2nc3cnccn3c2Nc2ccc3c(c2)OCO3)cc1` gave RecA intein inh 3.8, Rv3671c inh 4.0, GDH-TPI inh 10.1, Mtb FBA inh 4.4, Mtb bLac sens 10.9 and Mtb UGM inh -1.7.
Screening O=C(COc1ccccc1F)Nc1nnc(-c2ccncc2)s1 returned RecA intein inh -1.0, Rv3671c inh 1.9, GDH-TPI inh 13.7, Mtb FBA inh 11.1, Mtb bLac sens -1.6 and Mtb UGM inh 1.8.
Cc1ccc(Cl)cc1N1CCN(S(=O)(=O)c2c(C)nc3scc(C)n3c2=O)CC1 was read as RecA intein inh 0.1, Rv3671c inh -1.6, GDH-TPI inh -2.5, Mtb FBA inh 0.3, Mtb bLac sens -0.6 and Mtb UGM inh -1.7.
`O=C(N/N=C\C=C\c1ccco1)c1cncc(Br)c1` gave RecA intein inh 0.9, Rv3671c inh 6.4, GDH-TPI inh 33.7*, Mtb FBA inh -1.5, Mtb bLac sens 99.3 and Mtb UGM inh -0.1.
For CCOC(=O)C1C2C=CC(CC2)N1c1ccccc1 (stereo not given) the results were RecA intein inh -4.3, Rv3671c inh 8.8, GDH-TPI inh 4.4, Mtb FBA inh 1.9, Mtb bLac sens -6.3 and Mtb UGM inh -1.1.
`COCCNC(=O)c1c(N)n(-c2cccc(C)c2)c2nc3ccccc3nc12` gave RecA intein inh -406.1, Rv3671c inh -5.8, GDH-TPI inh -0.9, Mtb FBA inh 182.6*, Mtb bLac sens 13.4 and Mtb UGM inh -1.7.
Screening Cn1c(O)c(C=Nc2ccc(Cl)cc2)c(=O)n(C)c1=O returned RecA intein inh 6.2, Rv3671c inh -1.4, GDH-TPI inh 8.7, Mtb FBA inh -3.2, Mtb bLac sens -10.5 and Mtb UGM inh 0.9.
`CCc1cc(=O)oc2c(C)c(O)c(CN(C)C)cc12` gave RecA intein inh inactive, Rv3671c inh 2.4, GDH-TPI inh 32.1*, Mtb FBA inh active, Mtb bLac sens -3.5 and Mtb UGM inh 2.5.
CCCCNC(=O)C1(C)CCCCCN1Cc1cc2ccccc2o1 (stereo not given) was read as GDH-TPI inh 2.7 and Mtb FBA inh -1.9.
`COCCOC(=O)c1c(N)n(Cc2ccc(OC)cc2)c2nc3ccccc3nc12` gave Rv3671c inh 2.8, GDH-TPI inh 11.6, Mtb FBA inh 171.3*, Mtb bLac sens 22.7 and Mtb UGM inh 1.6.
Screening CC(=O)c1ccc(N2CCN(c3ccc(S(=O)(=O)NCCCN(C)C)cc3[N+](=O)[O-])CC2)cc1 returned RecA intein inh 0.2, Rv3671c inh 10.3, GDH-TPI inh 57.4*, Mtb FBA inh -4.3, Mtb bLac sens -5.6 and Mtb UGM inh 2.8.
`CC(C)(C)c1ccc(-c2nc(C#N)c(N3CCC(C(N)=O)CC3)o2)cc1` gave RecA intein inh -2.9, Rv3671c inh -3.4, GDH-TPI inh 21.0, Mtb FBA inh 166.0*, Mtb bLac sens inconclusive and Mtb UGM inh -1.4.
Screening O=c1[nH]cccc1-c1nc2ccccc2n1Cc1cccc(Cl)c1 returned RecA intein inh -1.1, Rv3671c inh -3.1, GDH-TPI inh 2.9, Mtb FBA inh 135.2*, Mtb bLac sens -1.1 and Mtb UGM inh -0.1.
